This note sets out measurements from the supplement of paper PMC9950053.

Where a name gives a salt, the structure may show the parent alone.

The test system of the experiment is Danio rerio larvae (5 dpf). The experiment can be described thus: excitability (activity period 17 minus period 16, 1-s interval sound) minus DMSO control (percentage points); higher = more acoustic excitability than DMSO larvae. Particulars: 10 µM; exposure time: 3 h pre-incubation + 3 h imaging. On the procedure:
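Wild-type 5 dpf zebrafish larvae (n=48 per drug, 96-well plates, 28.5 °C) were exposed to Tocris FDA-approved library compounds at 10 µM (0.1% DMSO) for 3 h before and 3 h during imaging. Images were taken every 6 s during visual (moving coloured lines) and acoustic stimuli, and larvae were tracked with the DeepLabCut-based Z-LaP Tracker. Each behavioural measure is the treated-group mean minus the DMSO vehicle control mean (n=844), in percentage points. This mapping covers compounds with 4-character plate codes.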
With `N[C@@H]1C[C@H]1c1ccccc1` [Tranylcypromine hydrochloride], the excitability is 3.55.

On to `CN1C[C@H](C(=O)N[C@]2(C)O[C@@]3(O)[C@@H]4CCCN4C(=O)[C@H](Cc4ccccc4)N3C2=O)C[C@@H]2c3cccc4[nH]cc(c34)C[C@H]21` [Dihydroergotamine mesylate], for which the excitability worked out at 0.33.

`COc1cc2c(cc1OC)C1CC(=O)C(CC(C)C)CN1CC2` (stereo unspecified) [Tetrabenazine]: the excitability turned out to be 22.4.

As for `CCN(C)C(=O)Oc1cccc([C@H](C)N(C)C)c1` [Rivastigmine tartrate], the excitability was found to be 3.52.

On to `CC(O)(CS(=O)(=O)c1ccc(F)cc1)C(=O)Nc1ccc(C#N)c(C(F)(F)F)c1` (stereo unspecified) [Bicalutamide], for which the excitability was 3.42.

Turning to `C=C1C[C@@H]2[C@H](CC[C@]3(C)C(=O)CC[C@@H]23)[C@@]2(C)C=CC(=O)C=C12` [Exemestane], the excitability amounted to 11.9.

Take `CC[C@@H](C(N)=O)N1CCCC1=O` [Levetiracetam]: the excitability came to 1.58.

`O=c1[nH]c2ccccc2n1C1CCN(CCCC(c2ccc(F)cc2)c2ccc(F)cc2)CC1` [Pimozide]: the excitability was -0.377.

As for `C=CCN1C[C@H](C(=O)N(CCCN(C)C)C(=O)NCC)C[C@@H]2c3cccc4[nH]cc(c34)C[C@H]21` [Cabergoline], the excitability is 12.4.

On to `CC(C)C[C@H]1C(=O)N2CCC[C@H]2[C@]2(O)O[C@](NC(=O)[C@@H]3C=C4c5cccc6[nH]c(Br)c(c56)C[C@H]4N(C)C3)(C(C)C)C(=O)N12` [Bromocriptine mesylate], for which the excitability came out at 18.2.

For the compound `Cc1cccc([C@H](C)c2c[nH]cn2)c1C` [Dexmedetomidine hydrochloride], the excitability was 5.7.
